Data on one compound can be found in ChEMBL document CHEMBL1961873, “Compounds: GSK PKIS; Assays: Nanosyn kinase panel” (2012).

The target of experiment [1] is Protein kinase C gamma type (Homo sapiens) (UniProt P05129). The following applies: at 1 µM.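 Note: each value is an averaged percent inhibition of the enzyme.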
In experiment [2] the target is T1, Protein kinase C iota type (Homo sapiens) (UniProt P41743).
T1 sequence (whole entry): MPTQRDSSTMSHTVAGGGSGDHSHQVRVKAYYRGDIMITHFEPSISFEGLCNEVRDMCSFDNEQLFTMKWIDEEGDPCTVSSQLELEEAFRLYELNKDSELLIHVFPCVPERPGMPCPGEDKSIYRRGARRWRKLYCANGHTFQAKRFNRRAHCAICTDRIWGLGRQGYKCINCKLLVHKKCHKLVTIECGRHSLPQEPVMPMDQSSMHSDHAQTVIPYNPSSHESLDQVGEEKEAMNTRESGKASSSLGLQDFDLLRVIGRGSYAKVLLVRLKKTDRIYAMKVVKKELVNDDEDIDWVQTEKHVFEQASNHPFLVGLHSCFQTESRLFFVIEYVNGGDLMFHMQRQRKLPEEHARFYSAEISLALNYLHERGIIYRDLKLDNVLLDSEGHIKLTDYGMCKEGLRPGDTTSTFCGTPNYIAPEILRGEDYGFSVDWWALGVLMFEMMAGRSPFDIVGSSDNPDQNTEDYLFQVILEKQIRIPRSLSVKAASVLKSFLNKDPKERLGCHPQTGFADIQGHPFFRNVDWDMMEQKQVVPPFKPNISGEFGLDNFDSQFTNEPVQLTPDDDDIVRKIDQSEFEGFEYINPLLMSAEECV
To be noted: at 0.1 µM.

Experiment [3] has as its target T1, Protein kinase C iota type (Homo sapiens). The following applies: at 1 µM.
For experiment [4], the target named is Protein kinase C theta type (Homo sapiens) (UniProt Q04759). The following applies: at 0.1 µM.
Experiment [5] shares this target. The following applies: at 1 µM.
For experiment [6], the target named is Protein kinase C beta type (Homo sapiens) (UniProt P05771). To be noted: at 0.1 µM.
Experiment [7] shares this target. To be noted: at 1 µM.
Experiment [8] concerns the target T2, Serine/threonine-protein kinase D1 (Homo sapiens) (UniProt Q15139).
T2 sequence (whole entry): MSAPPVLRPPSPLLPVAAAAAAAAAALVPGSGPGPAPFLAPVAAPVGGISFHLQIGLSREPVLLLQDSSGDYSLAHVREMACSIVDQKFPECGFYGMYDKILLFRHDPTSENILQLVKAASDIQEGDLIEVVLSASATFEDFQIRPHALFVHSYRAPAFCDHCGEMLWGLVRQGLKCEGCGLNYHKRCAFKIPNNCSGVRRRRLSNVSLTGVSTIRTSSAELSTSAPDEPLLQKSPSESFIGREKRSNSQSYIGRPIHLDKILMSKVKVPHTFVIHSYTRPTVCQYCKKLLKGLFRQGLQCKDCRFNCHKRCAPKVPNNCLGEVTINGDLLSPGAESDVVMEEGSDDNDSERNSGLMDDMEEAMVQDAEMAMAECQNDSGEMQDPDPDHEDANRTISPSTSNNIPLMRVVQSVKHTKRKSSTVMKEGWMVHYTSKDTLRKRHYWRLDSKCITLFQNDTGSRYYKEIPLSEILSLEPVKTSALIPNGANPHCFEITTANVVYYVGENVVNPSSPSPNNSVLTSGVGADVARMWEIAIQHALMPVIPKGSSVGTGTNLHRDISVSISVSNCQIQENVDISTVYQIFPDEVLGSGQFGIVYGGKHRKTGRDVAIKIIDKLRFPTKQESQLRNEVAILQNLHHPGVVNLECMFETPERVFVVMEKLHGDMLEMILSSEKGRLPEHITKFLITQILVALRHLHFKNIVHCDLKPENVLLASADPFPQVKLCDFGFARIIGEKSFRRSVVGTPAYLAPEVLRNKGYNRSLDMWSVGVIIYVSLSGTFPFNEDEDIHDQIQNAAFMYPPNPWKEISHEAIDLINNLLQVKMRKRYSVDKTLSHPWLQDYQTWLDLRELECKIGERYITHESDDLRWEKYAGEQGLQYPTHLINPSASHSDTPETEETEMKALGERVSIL
The following applies: at 0.1 µM.

The target in experiment [9] is T2, Serine/threonine-protein kinase D1 (Homo sapiens). The following applies: at 1 µM.
For experiment [10], the target named is T3, Serine/threonine-protein kinase D2 (Homo sapiens) (UniProt Q9BZL6).
T3 sequence (whole entry): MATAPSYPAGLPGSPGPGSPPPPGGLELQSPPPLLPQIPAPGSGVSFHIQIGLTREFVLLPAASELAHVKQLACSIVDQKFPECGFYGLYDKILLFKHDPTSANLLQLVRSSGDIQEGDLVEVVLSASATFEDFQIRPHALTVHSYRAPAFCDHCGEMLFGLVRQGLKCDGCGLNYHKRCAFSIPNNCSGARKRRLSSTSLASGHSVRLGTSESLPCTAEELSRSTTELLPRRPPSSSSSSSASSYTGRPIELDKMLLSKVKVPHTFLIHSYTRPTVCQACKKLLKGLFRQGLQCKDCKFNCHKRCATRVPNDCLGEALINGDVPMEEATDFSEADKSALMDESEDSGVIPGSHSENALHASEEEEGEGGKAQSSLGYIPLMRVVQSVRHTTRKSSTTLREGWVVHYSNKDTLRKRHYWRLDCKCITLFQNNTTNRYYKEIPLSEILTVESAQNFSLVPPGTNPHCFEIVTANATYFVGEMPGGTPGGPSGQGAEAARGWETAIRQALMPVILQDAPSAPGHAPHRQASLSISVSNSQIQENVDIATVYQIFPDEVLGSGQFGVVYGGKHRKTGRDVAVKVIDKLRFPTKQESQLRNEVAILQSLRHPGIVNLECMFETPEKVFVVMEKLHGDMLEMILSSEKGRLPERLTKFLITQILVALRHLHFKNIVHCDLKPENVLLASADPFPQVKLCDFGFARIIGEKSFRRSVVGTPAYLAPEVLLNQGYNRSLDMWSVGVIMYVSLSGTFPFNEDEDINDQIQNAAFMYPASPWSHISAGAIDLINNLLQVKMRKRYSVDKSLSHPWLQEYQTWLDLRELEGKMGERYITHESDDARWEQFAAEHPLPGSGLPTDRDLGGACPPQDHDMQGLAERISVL
The following applies: at 0.1 µM.

Experiment [11] deals with T3, Serine/threonine-protein kinase D2 (Homo sapiens). The following applies: at 1 µM.
Experiment [12] deals with T4, Serine/threonine-protein kinase D3 (Homo sapiens) (UniProt O94806).
T4 sequence (whole entry): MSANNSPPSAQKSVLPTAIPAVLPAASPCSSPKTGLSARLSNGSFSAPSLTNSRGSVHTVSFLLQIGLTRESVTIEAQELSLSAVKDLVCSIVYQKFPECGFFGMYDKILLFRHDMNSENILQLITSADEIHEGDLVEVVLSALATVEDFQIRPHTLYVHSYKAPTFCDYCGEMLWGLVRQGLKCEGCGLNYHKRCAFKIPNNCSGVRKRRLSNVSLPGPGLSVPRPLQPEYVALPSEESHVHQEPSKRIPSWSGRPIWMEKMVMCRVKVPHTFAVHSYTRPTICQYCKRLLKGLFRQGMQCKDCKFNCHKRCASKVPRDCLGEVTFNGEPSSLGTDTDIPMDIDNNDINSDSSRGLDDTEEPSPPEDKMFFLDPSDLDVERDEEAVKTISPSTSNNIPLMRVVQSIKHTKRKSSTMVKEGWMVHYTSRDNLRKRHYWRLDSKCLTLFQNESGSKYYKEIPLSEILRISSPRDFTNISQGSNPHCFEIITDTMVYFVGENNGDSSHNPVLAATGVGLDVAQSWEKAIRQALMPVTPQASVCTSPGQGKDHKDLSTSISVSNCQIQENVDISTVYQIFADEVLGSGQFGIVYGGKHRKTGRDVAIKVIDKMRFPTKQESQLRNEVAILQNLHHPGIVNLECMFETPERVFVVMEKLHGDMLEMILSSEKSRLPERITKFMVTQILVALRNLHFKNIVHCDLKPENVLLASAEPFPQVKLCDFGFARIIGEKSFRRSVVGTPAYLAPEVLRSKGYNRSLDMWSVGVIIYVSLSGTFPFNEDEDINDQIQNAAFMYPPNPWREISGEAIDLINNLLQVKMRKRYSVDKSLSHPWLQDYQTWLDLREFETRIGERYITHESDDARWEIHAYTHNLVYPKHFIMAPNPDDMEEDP
To be noted: at 0.1 µM.

Experiment [13] deals with T4, Serine/threonine-protein kinase D3 (Homo sapiens). To be noted: at 1 µM.
Experiment [14] concerns the target T5, cGMP-dependent protein kinase 1 (Homo sapiens) (UniProt Q13976).
T5 sequence (whole entry): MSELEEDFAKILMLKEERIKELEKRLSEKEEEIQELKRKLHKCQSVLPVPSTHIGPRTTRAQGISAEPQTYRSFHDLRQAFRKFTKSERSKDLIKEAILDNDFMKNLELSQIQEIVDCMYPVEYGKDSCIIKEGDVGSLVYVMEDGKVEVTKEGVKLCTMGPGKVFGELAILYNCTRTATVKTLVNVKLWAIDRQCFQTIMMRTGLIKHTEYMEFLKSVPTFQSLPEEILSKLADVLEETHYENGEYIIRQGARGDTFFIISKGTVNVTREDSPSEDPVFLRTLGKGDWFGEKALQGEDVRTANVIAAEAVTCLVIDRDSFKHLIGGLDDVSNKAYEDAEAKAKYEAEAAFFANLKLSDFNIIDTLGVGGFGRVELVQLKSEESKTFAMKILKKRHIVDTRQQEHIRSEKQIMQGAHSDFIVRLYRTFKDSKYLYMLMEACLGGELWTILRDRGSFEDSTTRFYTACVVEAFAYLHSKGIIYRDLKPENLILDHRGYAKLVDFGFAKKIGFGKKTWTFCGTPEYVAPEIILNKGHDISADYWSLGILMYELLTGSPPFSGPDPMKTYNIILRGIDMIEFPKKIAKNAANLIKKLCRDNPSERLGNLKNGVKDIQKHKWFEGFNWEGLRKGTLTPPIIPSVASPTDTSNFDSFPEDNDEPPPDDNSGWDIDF
To be noted: at 0.1 µM.

Experiment [15] deals with T5, cGMP-dependent protein kinase 1 (Homo sapiens). To be noted: at 1 µM.
In experiment [16] the target is T6, cGMP-dependent protein kinase 2 (Homo sapiens) (UniProt Q13237).
T6 sequence (whole entry): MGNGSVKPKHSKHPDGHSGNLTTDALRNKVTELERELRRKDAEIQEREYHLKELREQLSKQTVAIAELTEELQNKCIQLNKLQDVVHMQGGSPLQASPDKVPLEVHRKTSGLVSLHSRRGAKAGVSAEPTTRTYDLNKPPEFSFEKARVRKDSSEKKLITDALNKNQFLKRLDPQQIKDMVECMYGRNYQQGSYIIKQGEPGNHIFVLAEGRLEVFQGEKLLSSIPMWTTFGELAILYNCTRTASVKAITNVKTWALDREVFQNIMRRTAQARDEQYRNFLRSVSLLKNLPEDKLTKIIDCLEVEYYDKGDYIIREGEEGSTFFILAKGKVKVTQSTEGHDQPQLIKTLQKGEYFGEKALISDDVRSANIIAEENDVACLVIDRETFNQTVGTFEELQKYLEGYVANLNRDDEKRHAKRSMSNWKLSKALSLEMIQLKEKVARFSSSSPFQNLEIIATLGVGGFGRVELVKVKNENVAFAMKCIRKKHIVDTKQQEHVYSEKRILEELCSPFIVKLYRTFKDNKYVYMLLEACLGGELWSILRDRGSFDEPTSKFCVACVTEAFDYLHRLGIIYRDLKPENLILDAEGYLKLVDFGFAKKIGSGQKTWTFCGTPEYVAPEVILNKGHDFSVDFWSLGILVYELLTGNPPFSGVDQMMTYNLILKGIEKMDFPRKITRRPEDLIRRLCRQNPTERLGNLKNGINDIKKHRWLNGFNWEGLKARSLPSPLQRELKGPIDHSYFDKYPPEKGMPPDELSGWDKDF
The following applies: at 0.1 µM.

The target in experiment [17] is T6, cGMP-dependent protein kinase 2 (Homo sapiens). The following applies: at 1 µM.
Experiment [18] addresses T7, cAMP-dependent protein kinase catalytic subunit PRKX (Homo sapiens) (UniProt P51817).
T7 sequence (whole entry): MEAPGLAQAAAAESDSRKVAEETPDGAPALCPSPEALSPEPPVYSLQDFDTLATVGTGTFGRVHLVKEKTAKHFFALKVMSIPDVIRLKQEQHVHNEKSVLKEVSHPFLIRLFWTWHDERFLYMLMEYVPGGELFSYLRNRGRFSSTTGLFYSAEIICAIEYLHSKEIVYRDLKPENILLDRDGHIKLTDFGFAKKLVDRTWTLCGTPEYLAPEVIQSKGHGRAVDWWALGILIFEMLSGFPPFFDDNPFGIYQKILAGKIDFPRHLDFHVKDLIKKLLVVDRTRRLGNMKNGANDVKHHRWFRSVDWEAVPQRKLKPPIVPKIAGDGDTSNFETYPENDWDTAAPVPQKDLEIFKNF
To be noted: at 0.1 µM.

In experiment [19] the target is T7, cAMP-dependent protein kinase catalytic subunit PRKX (Homo sapiens). The following applies: at 1 µM.
Experiment [20] deals with Rho-associated protein kinase 1 (Homo sapiens) (UniProt Q13464). The following applies: at 0.1 µM.
Rho-associated protein kinase 1 (Homo sapiens), sequence (Q13464 2-1354 limits assumed): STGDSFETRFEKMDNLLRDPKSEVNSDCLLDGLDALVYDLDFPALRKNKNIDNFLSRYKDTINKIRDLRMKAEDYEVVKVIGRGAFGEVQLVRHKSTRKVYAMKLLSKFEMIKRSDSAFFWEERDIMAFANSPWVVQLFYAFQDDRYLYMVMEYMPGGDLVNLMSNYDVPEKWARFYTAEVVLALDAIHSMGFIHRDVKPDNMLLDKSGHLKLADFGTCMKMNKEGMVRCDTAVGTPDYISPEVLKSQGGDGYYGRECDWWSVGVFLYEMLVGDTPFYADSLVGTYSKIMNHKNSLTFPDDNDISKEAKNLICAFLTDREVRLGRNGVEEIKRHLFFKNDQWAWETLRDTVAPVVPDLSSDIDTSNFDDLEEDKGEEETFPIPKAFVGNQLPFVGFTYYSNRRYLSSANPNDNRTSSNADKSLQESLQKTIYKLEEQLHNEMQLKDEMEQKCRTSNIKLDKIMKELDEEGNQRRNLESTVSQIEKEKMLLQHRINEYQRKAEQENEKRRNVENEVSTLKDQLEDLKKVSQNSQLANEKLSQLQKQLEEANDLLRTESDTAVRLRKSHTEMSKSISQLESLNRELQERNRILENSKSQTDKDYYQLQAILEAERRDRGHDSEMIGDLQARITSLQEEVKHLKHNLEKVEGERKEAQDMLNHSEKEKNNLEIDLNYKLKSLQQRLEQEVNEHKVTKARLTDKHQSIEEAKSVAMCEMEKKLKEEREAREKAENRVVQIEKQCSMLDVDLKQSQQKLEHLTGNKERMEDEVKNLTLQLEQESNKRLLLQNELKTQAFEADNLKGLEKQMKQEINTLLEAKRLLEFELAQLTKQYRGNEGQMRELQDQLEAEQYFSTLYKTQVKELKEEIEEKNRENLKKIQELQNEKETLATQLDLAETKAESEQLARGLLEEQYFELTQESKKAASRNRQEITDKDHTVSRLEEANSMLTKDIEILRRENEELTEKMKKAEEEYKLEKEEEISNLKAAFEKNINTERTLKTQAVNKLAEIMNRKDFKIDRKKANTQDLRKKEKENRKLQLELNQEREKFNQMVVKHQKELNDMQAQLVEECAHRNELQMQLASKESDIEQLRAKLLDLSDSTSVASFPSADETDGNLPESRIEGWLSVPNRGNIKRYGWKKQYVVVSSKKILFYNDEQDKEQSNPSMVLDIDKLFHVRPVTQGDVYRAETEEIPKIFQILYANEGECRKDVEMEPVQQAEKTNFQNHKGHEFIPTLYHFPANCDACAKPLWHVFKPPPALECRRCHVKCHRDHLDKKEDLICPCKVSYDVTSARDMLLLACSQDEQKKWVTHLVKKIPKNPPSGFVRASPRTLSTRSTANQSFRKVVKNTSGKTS

Protein kinase C theta type (Homo sapiens), sequence (Q04759 whole entry, looked up): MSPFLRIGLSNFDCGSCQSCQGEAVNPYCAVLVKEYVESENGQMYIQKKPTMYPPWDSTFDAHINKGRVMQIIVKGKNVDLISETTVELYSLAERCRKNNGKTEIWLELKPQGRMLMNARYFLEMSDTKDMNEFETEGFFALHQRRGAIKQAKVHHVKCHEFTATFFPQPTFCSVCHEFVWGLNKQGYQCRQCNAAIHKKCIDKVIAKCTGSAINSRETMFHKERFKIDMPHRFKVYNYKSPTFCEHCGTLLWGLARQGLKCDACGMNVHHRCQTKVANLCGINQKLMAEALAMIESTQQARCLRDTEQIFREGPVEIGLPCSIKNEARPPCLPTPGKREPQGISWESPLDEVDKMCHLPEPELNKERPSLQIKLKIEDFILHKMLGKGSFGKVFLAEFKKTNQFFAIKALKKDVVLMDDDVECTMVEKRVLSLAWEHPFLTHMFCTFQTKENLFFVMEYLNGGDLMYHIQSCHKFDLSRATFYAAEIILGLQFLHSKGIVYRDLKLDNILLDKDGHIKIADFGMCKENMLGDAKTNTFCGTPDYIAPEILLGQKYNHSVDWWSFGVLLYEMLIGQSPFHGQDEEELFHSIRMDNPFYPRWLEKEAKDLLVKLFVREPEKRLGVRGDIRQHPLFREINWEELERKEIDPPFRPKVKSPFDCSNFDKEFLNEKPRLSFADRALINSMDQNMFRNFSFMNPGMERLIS
Protein kinase C beta type (Homo sapiens), sequence (P05771 2-671 limits assumed): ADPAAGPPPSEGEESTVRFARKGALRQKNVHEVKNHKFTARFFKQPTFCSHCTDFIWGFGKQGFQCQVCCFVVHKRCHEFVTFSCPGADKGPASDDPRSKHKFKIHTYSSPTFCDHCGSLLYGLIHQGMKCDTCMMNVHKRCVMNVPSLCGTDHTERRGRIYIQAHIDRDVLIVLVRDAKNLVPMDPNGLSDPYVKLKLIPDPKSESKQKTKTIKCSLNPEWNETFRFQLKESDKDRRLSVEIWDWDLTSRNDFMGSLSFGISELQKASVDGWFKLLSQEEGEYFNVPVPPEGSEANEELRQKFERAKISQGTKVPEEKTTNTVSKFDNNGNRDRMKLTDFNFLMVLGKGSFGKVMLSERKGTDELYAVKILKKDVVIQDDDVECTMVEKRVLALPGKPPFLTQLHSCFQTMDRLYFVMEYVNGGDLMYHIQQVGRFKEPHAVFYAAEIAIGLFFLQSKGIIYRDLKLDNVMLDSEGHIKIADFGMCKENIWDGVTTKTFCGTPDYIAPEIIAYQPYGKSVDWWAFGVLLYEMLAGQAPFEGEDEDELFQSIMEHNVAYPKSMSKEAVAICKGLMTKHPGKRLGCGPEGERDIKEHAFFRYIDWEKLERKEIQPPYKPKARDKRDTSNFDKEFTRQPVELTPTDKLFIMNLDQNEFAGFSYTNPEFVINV

For the compound `CN(C)CCOc1ccc(-c2nc(-c3ccncc3)c(-c3ccc4c(c3)CC/C4=N\O)[nH]2)cc1`, the inhibition in experiment [1] is 3.66%; in experiment [2], 3.25%; in [3], 3.37%; in experiment [4] it was 2.07%; in experiment [5], 2.93%; in [6] it was 0.36%. For the same compound, the inhibition in experiment [7] was 3.35%; in experiment [8], 3.26%; in experiment [9], 6.18%; in experiment [10], 2.55%; in experiment [11], 6.37%; in [12], 3.58%. The inhibition in experiment [13] was 5.44%; in experiment [14], 2.17%; in experiment [15], 6.12%; in experiment [16], 2.69%; in [17], 12.3%; in experiment [18] it was 1.16%. In addition, the inhibition in experiment [19] is 1.33%; in [20] it was 0.51%.

By inhibition is commonly meant the change of the read-out against control, counted positive when it falls. Read a high inhibition as a strong effect.
